According to PubChem BioAssay AID489038 (National Center for Advancing Translational Sciences (NCATS), 2010):
Inconclusive results are not listed. A call without a number means that no potency is given here. Unmarked numbers belong to inactive results. Activity calls are given as the source filed them. The call rests on the fitted dose curve; in most records, active means well fitted inhibition curve with a large enough effect; inconclusive means small, poorly fitted or top-dose-only effect, or effect the other way; inactive means no such curve, though single readings can be large or run the other way.

assay: DHR3 selectivity assay for inhibitors of ROR gamma transcriptional activity; settings: Drosophila S2 Gal4-DHR3 UAS-luciferase, 20 h; series mostly up to 92.2 µM
Description: NIH Molecular Libraries Probe Production Network [MLPCN] NIH Chemical Genomics Center [NCGC] MLPCN Grant: R03 DA026211-01 Assay Provider: Dan Littman, New York University Assay Overview: The retinoic acid-related orphan receptor (ROR) gamma is a transcription factor that has a central role in the differentiation of Th17 cells, a subset of T helper cells that secrete the inflammatory cytokines IL-17A, IL-17F, and IL-22. Th17 cells have been implicated in graft versus host disease, autoimmune disease and asthma. RORgamma is induced in naive T helper cells in the presence of TGF-beta combined with IL-6, IL-21, or IL-23, and thereafter directs the expression of the Th17 lineage cytokines. To identify […] inhibitors, a Drosophila Schneider cell line was stably transfected with two vectors: a gene expressing a fusion of the Gal4 DNA binding domain and the transactivation domain of the Drosophila Hormone Receptor 3 (DHR3), under the control of the metallothionine promoter and a Photinus luciferase reporter regulated by the Gal4 binding site enhancer, UAS. […] Small molecule inhibitors that inhibit components common to the RORgamma and DHR3 assays, such as proteins that interact with general nuclear hormone receptors, will be active in both assays and thus scored as nonselective.
Assay Protocol Summary: For screening, 600 cells in 4 uL/well were dispensed into white solid 1536-well plates (Grenier) using a solenoid-based dispenser. Following transfer of 23 nL compound or DMSO vehicle by a pin tool, the plates were incubated 1 hr at ambient temperature, and 1 uL/well copper sulfate (700 uM final concentration) was added. The plates were centrifuged 15 s at 1000 RPM and incubated 20 hr at ambient temperature. After addition of 1.5 uL Photinus luciferase detection reagent, the plates were incubated 10 min at ambient temperature and then read by an ViewLux (Perkin Elmer) to detect luminescence.
Potency means the concentration at half of the fitted maximal effect.

With `CC(C)(C)c1ccc(-c2noc(CCC(=O)Nc3cccnc3)n2)cc1` as the compound, how does the Potency read?
The Potency was 51.2 nM (active).

With `COc1cc(O)c(C(CC(=O)N2CCCC(C(C)C)C2)c2ccc3c(c2)OCO3)c(OC)c1` (stereo not given) as the compound, how does the Potency read?
Its Potency is “inactive”.

For `C[C@@H]1[C@H](C)CC[C@]2(C(=O)O)CC[C@]3(C)C(=CC[C@@H]4[C@@]5(C)CC[C@H](O)C(C)(C)[C@H]5CC[C@]43C)[C@@H]12`, which Potency is on record?
Its Potency is 18200 nM (active).

With `COc1cc(O)c(C(CC(=O)NC2CCC(C)CC2)c2ccc3c(c2)OCO3)c(OC)c1` (stereo not given) as the compound, how does the Potency read?
The Potency was “inactive”.

Which Potency does the source give for `COc1cc(O)c(C(CC(=O)N2CCCC(c3nc4ccccc4o3)C2)c2ccc3c(c2)OCO3)c(OC)c1` (stereo not given) here?
Its Potency is “inactive”.

With `Cc1ccc(Sc2cncc3sc(C(N)=O)cc23)cc1` as the compound, how does the Potency read?
Its Potency is 102 nM (active).

For `CC1CCCN(C(=O)CC(c2ccc3c(c2)OCO3)c2ccc3ccccc3c2O)C1` (stereo not given), which Potency is on record?
The Potency was “inactive”.

With `CC1=C(\C=C/C(C)=C/C=C\C(C)=C\C(=O)O)C(C)(C)CCC1` as the compound, how does the activity change, negative = inhibition read?
Its activity change, negative = inhibition is -6.6% [at 20 µM].

For `COCC1CCCCN1C(=O)c1cc(COc2ccc3ncccc3c2)on1` (stereo not given), which Potency is on record?
The Potency was 9110 nM (active).

With `CC1CCCN(C(=O)CC(c2ccc3c(c2)OCO3)c2cc(-c3ccccc3)ccc2O)C1` (stereo not given) as the compound, how does the Potency read?
Its Potency is “inactive”.

For `COC(=O)c1ccc(OCC(=O)c2ccc(O)cc2O)cc1`, which Potency is on record?
Its Potency is 363 nM (active).

With `COc1ccccc1CNC(=O)[C@@H](NC(=O)C1CCN(C(=O)[C@@H]2CCCN2C(=O)OC(C)(C)C)CC1)C(C)C` as the compound, how does the Potency read?
The Potency was “inactive”.

For `Cc1ccc(C)c(C(CC(=O)N2CCCC(C)C2)c2ccc3c(c2)OCO3)c1O` (stereo not given), which Potency is on record?
Its Potency is “inactive”.

Which Potency does the source give for `COc1cc(O)c(C(CC(=O)N2CCc3ccccc32)c2ccc3c(c2)OCO3)c(OC)c1` (stereo not given) here?
The Potency was “inactive”.

With `COc1cc(OC)c(C(CC(=O)N2CCCC(C)C2)c2ccc3c(c2)OCO3)c(OC)c1` (stereo not given) as the compound, how does the Potency read?
Its Potency is “inactive”.

Which Potency does the source give for `Cc1cc(C)c2[nH]c(C(=O)Nc3ccc4c(c3)OCO4)cc2c1` here?
Its Potency is 204 nM (active).

Which Potency does the source give for `CCC1CCCN(C(=O)CC(c2ccc3c(c2)OCO3)c2c(O)cc(OC)cc2OC)C1` (stereo not given) here?
The Potency was “inactive”.

Which Potency does the source give for `CC1CCCN(C(=O)CC(c2ccc3c(c2)OCO3)c2cc(C(C)C)ccc2O)C1` (stereo not given) here?
The Potency was “inactive”.

With `Cc1cccc(-c2nc3cc(NC(=O)C4CCCO4)ccc3o2)c1` (stereo not given) as the compound, how does the Potency read?
The Potency was 2290 nM (active).

Which Potency does the source give for `COc1cc(O)c(C(CC(=O)N2CCCC(C)C2)c2ccc(-c3ccccc3)cc2)c(OC)c1` (stereo not given) here?
Its Potency is “inactive”.

For `COC(=O)Cn1c(CN2CCc3ccccc3C2)nc2c1c(=O)n(C)c(=O)n2C`, which Potency is on record?
The Potency was 8120 nM (active).

With `O=C(CCCN1C(=O)/C(=C/c2ccccc2Cl)SC1=S)Nc1cccnc1` as the compound, how does the Potency read?
Its Potency is 645 nM (active).

Which Potency does the source give for `CCOC(=O)Cn1c(CN2CCc3ccccc3C2)nc2c1c(=O)n(C)c(=O)n2C` here?
Its Potency is 6450 nM (active).

Which Potency does the source give for `COc1cc(O)c(C(CC(=O)N2CCCC(C)C2)c2ccccc2C)c(OC)c1` (stereo not given) here?
Its Potency is “inactive”.

For `COc1cc(O)c(C(CC(=O)N2CCOCC2)c2ccc(C)cc2)c(OC)c1` (stereo not given), which Potency is on record?
The Potency was “inactive”.

Which Potency does the source give for `COc1cc(O)c(C(CC(=O)N2CCCC(C#N)C2)c2ccc3c(c2)OCO3)c(OC)c1` (stereo not given) here?
The Potency was “inactive”.

Which Potency does the source give for `COc1cc(O)c(C(CC(=O)N2CCC(c3ccccc3)CC2)c2ccc3c(c2)OCO3)c(OC)c1` (stereo not given) here?
Its Potency is “inactive”.

Which Potency does the source give for `COc1cc(O)c(C(CC(=O)N2CCCC(C(=O)c3ccccc3)C2)c2ccc3c(c2)OCO3)c(OC)c1` (stereo not given) here?
Its Potency is “inactive”.

For `COc1cc(O)c(C(CC(=O)N2CCC(C)CC2)c2ccc(OC)c(OC)c2)c(OC)c1` (stereo not given), which Potency is on record?
The Potency was “inactive”.

Which Potency does the source give for `COc1cc(O)c(C(CC(=O)N2CCCC(CN3CCCCC3)C2)c2ccc3c(c2)OCO3)c(OC)c1` (stereo not given) here?
The Potency was “inactive”.

With `CCOC(=O)C1CCN(CC(=O)Nc2cc(C)nn2-c2nc3ccccc3s2)CC1` as the compound, how does the Potency read?
Its Potency is 7240 nM (active).

For `COc1ccc(C(CC(=O)N2CCCC(C)C2)c2ccc3c(c2)OCO3)c(O)c1` (stereo not given), which Potency is on record?
Its Potency is “inactive”.

For `COc1ccc(C(CC(=O)Nc2ccc(F)cc2)c2ccccc2)cc1` (stereo not given), which Potency is on record?
The Potency was “inactive”.

Which Potency does the source give for `COc1cc(O)c(C(CC(=O)NCc2ccccc2)c2ccc3c(c2)OCO3)c(OC)c1` (stereo not given) here?
Its Potency is “inactive”.

For `COc1cc(OC)c(C(CC(=O)N2CCCC(C)C2)c2ccc3c(c2)OCO3)c(OCc2ccccc2)c1` (stereo not given), which Potency is on record?
Its Potency is 14400 nM (active).

Which Potency does the source give for `Cc1ccc(C(C)C)c(C(CC(=O)N2CCCC(C)C2)c2ccc3c(c2)OCO3)c1O` (stereo not given) here?
Its Potency is “inactive”.

Which Potency does the source give for `CCOC(=O)c1sc(NC(=O)c2cc3c(s2)CCC(C)C3)nc1C` (stereo not given) here?
Its Potency is 51.2 nM (active).

With `CCNC(=O)CCc1nc(-c2ccc(C(C)(C)C)cc2)no1` as the compound, how does the Potency read?
Its Potency is 115 nM (active).

With `CCC1(CC)CCN(C(=O)CC(c2ccc3c(c2)OCO3)c2c(O)cc(OC)cc2OC)C1` (stereo not given) as the compound, how does the Potency read?
Its Potency is “inactive”.

For `CCOc1ccc(-c2cc(CCCC(=O)NCc3cccnc3)no2)cc1`, which Potency is on record?
Its Potency is 812 nM (active).
